Experimental data published in PubChem BioAssay (NCI).
About 83,000 compounds went through this panel and 20% of them were active in at least one assay; those are over-represented in the sample as a whole.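 Interpretation: 100, growth as untreated; towards 0, rising growth inhibition; 0, no net growth; 0 to -100, cell death. Compounds scoring below 10 were considered active.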 The source made the active and inactive calls.

Columns and labels:
Assay in all cases: NCI-60 one-dose screen, 48 h (100 = growth as untreated, 0 = no growth, -100 = all killed)
Conditions in all cases: 10 µM unless noted
[1] = system: NCI-H23 lung
[2] = system: NCI-H226 lung
[3] = system: NCI-H322M lung
[4] = system: HOP-62 NSCLC
[5] = system: NCI-H460 lung
[6] = system: HOP-92 NSCLC
[7] = system: NCI-H522 lung
[8] = system: A549/ATCC NSCLC
[9] = system: 786-0 renal
[10] = system: COLO 205 colon
[11] = system: DU-145 prostate
[12] = system: K-562 leukemia
[13] = system: MALME-3M melanoma
[14] = system: MDA-MB-231 breast
[15] = system: RXF 393 renal
[16] = system: SF-268 CNS
[17] = system: SF-295 CNS
[18] = system: SF-539 CNS
[19] = system: UACC-257 melanoma
[20] = system: M14 melanoma

Measured: growth

CCC1C(=O)COC1=O (stereo not given)
inactive: [1] 95.7% | [2] 100% | [3] 104% | [4] 77.1% | [5] 105% | [6] 80.6% | [7] 77.7% | [8] 64.1% | [9] 101% | [10] 100% | [11] 108% | [12] 92% | [13] 99.3% | [15] 122% | [16] 101% | [17] 97.9% | [18] 105% | [19] 81.8% | [20] 93.2%
active: [14] -22.4%

CC(=O)OC[C@]12CC[C@@H](/C(C)=N/O)[C@@H]1[C@H]1CC[C@@H]3[C@@]4(C)CCCNC(C)(C)[C@@H]4CC[C@@]3(C)[C@]1(C)CC2
inactive: [1] 86.2% | [2] 88.5% | [3] 90.7% | [4] 85.2% | [5] 84.5% | [6] 66.9% | [7] 83.8% | [8] 64.6% | [9] 73.5% | [10] 75.8% | [11] 77.3% | [12] 41.3% | [13] 89.2% | [14] 82.7% | [15] 71.2% | [16] 62.8% | [17] 84.5% | [18] 79.5% | [19] 81.4% | [20] 78.1%

Cc1ccc(-c2nc([P+](c3ccccc3)(c3ccccc3)c3ccccc3)c(N3CCOCC3)o2)cc1
inactive: [9] 15.9% | [11] 12.9% | [16] 12.5% | [18] 19.3%
active: [1] -9.72% | [2] -2.72% | [3] 7.88% | [4] -41.5% | [5] 3.34% | [6] -28.7% | [7] 0.415% | [8] 9.89% | [10] -70% | [12] 4.64% | [13] -18.8% | [14] -0.628% | [15] -1.34% | [17] -10.3% | [19] -4.98% | [20] 0.413%

COc1ccc(-c2c(-c3nc4ccc(N5CCOCC5)cc4[nH]3)[nH]c(C)c2C(C)=O)cc1
inactive: [1] 52.6% | [2] 49.7% | [3] 43.6% | [4] 30.6% | [5] 57.8% | [6] 49.5% | [7] 37.8% | [8] 48.4% | [9] 45.3% | [10] 15.9% | [11] 74.6% | [12] 35.1% | [13] 36.4% | [14] 37.5% | [15] 44.8% | [16] 70.3% | [17] 35.7% | [18] 36.9% | [19] 44.7% | [20] 35.6%

CC(=O)Cc1nsc(NC(=O)c2ccoc2COc2ccccc2)n1
inactive: [1] 95.2% | [2] 105% | [3] 94.3% | [4] 107% | [5] 107% | [6] 90.1% | [7] 94.1% | [8] 99.3% | [9] 98.7% | [10] 121% | [11] 106% | [12] 90.6% | [13] 96.8% | [14] 95% | [15] 113% | [16] 96.3% | [17] 98.6% | [18] 91.6% | [19] 93.2% | [20] 95.4%

O=C1c2cccc3cccc(c23)C(=O)N1CC#Cc1ccc2c3c(cccc13)C(=O)N(CCO)C2=O
inactive: [1] 81% | [2] 91.9% | [3] 94.9% | [4] 84.5% | [5] 95.8% | [6] 86.4% | [7] 92% | [8] 97.3% | [9] 98.1% | [10] 118% | [11] 88.6% | [12] 95.1% | [13] 100% | [14] 66.9% | [15] 85.1% | [16] 78.9% | [17] 98.7% | [18] 90.8% | [19] 94.2% | [20] 84.8%

Cc1cc(N(CCNc2ccnc3cc(Cl)ccc23)Cc2ccco2)nc(Cl)n1
active: [2] -62.3% | [4] -48.2% | [5] -59.8% | [6] -76.9% | [7] -8.16% | [8] -55.8% | [9] -92.8% | [10] -53.5% | [12] -54.5% | [13] -64.6% | [14] -75.4% | [15] -79.8% | [17] -75% | [18] -80.8% | [19] -29.2% | [20] -64.9%
inactive: [1] 14.2% | [3] 12.6% | [11] 19.6% | [16] 30.9%

COc1ccc(-c2cc(=O)oc3ccc(Cl)cc23)cc1F
inactive: [1] 18.1% | [2] 49.1% | [3] 46.9% | [4] 20.8% | [6] 33.6% | [8] 10.8% | [9] 25% | [11] 14.7% | [13] 103% | [14] 21.8% | [15] 38.7% | [16] 26.2% | [17] 20.4% | [19] 47.3% | [20] 15.3%
active: [5] 7.67% | [7] -27.8% | [10] -26.4% | [12] 7.21% | [18] -2.9%

O=P(O)(c1ccccc1)c1ccccc1I
inactive: [1] 96.4% | [2] 90% | [3] 94.1% | [4] 94.8% | [5] 97.2% | [6] 83.9% | [7] 80.7% | [8] 71.2% | [9] 109% | [10] 107% | [11] 109% | [12] 93.8% | [13] 87.5% | [14] 97.1% | [15] 102% | [16] 99.8% | [17] 93.7% | [18] 101% | [19] 76.5% | [20] 90.1%

Cc1nn(-c2ccc(Br)cc2)c2nc3[nH]c(=O)[nH]c(=O)c3nc12
inactive: [1] 99% | [2] 103% | [3] 119% | [4] 120% | [5] 108% | [6] 110% | [7] 98.1% | [8] 102% | [9] 100% | [10] 115% | [11] 114% | [12] 101% | [13] 108% | [14] 110% | [15] 114% | [16] 110% | [17] 98.6% | [18] 99.7% | [19] 99% | [20] 112%
